Screening data (PubChem BioAssay)
esBAF inh: Bmi1 luciferase reporter increase in mESCs, primary screen, esBAF inhibitor project, mouse ES cells, Bmi1 luciferase knock-in, single point; AID 602393, 2012; reporter increase, % at 12.5 µM; 2% of 350,000 active; 24 h; 100% = twice the neutral-well signal; in the data active = activation above about 40%; inconclusive = no clear call, values can overlap the other calls;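 note: a rise in the Bmi1 reporter signal indicates esBAF inhibition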
MITF act: activators of MITF-driven TRPM1 promoter reporter, primary screen, cell-based, SK-MEL-5, luciferase, single point. SK-MEL-5 TRPM1-promoter luciferase, 24 h; % of positive control, neutral wells = 0. activation, % at 12.5 µM. 0.75% of 300,000 active. AID 588334, 2011;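 active = mean activation of at least 80% with every replicate also reaching 80%; inconclusive = mean reaches 80% but some replicate falls short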
C2C12 statin: suppressors of statin myotoxicity in C2C12 myotubes, primary screen, cell-based, single point, plate reader; C2C12 myotubes + simvastatin, ATP luminescence, 48 h; scaled: DMSO 0, geranylgeraniol control 100; 0.78% of 330,000 active; rescue of ATP level, % at 7.49 µM;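 active = mean ATP rescue above about 67%, or every replicate alone reaching that limit, limit read from the data, passing the limit was not always enough; inconclusive = no clear call, values can overlap the other calls; inactive = mean under the limit and some replicate under it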;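 note: myotubes were challenged with 10 µM simvastatin during compound exposure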
Rtt109 Vps75: inhibitors of C. albicans Rtt109/Vps75 HAT, primary screen, biochemical, ThioGlo CoA-SH fluorescence, plate reader; purified Rtt109/Vps75, 4 h; AID 540336, 2011; Histone acetyltransferase RTT109 (Candida albicans (strain SC5314 / ATCC MYA-2876)), …; 0.16% of 330,000 active; inhibition, % at 34.9 µM;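 active = inhibition of at least 50% in every replicate; inconclusive = best replicate reaches 50% inhibition but some replicates fall short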
Target sequence (Q5AAJ8 whole entry, looked up): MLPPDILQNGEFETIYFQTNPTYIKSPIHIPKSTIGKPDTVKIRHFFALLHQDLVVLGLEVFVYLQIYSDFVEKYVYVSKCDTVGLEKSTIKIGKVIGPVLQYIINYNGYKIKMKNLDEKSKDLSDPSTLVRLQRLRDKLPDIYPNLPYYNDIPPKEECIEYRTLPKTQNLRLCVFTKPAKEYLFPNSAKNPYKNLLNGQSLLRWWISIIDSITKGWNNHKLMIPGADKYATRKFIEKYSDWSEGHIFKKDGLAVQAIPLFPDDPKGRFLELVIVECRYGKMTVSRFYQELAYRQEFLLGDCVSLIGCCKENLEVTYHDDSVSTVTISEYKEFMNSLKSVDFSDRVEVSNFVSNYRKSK
Wnt act: Wnt/beta-catenin pathway activators, primary screen, cell-based, plate reader, single point; Wnt/beta-catenin reporter cell assay, activator; activation, % at 9.35 µM; 1.2% of 300,000 active; in the data active = activation above about 30%, passing the limit was not always enough; inconclusive = no clear call, values can overlap the other calls
A number is an active result; – = inactive; ? = inconclusive; · = no result shown. An excerpt weighted towards active compounds, which were near 3.1% of everything screened.

SMILES | esBAF inh | MITF act | C2C12 statin | Rtt109 Vps75 | Wnt act
CC(C)c1ccc(/C=N/NC(=O)CC(=O)NC2CCCCC2)cc1 | – | – | – | – | –
Cc1cc(/C=C(\C#N)C(=O)NCc2ccco2)c(C)n1C1CCCC1 | 53 | – | – | – | 39
O=C(NC1CC1)c1cc2c(s1)-c1ccccc1OC2 | 45.1 | – | – | – | –
Cc1ccc(Nc2nc(C(=O)N3CCC(C(=O)NC(C)C)CC3)cs2)cc1 | · | – | · | – | 57.6
O=C(c1cccs1)c1coc2ccc(O)cc12 | 67 | 94 | – | – | 51
COC(=O)c1ccc(COc2ccc3c(C)c(C)c(=O)oc3c2C)o1 | 23 | · | · | – | ·
Fc1ccccc1/C=N/Nc1nc2ccccc2o1 | – | – | – | · | –
C[C@@H]1CN([C@H](C)CO)C(=O)c2cc(NC(=O)Cc3cn(C)c4ccccc34)ccc2O[C@H]1CN(C)S(=O)(=O)c1cccs1 | – | · | – | · | ·
O=C(O)CCn1c2ccccc2c2nc3ccccc3nc21 | 50 | · | – | – | –
COc1ccc2c(CC(=O)N3CCc4ccccc43)coc2c1 | · | 111 | · | – | ·
CCc1ccc(NC(=O)CCc2c(C)nn(-c3ccc(N4CCCCC4)nn3)c2C)cc1 | 61.7 | – | – | – | –
COc1ccc(NC(=O)N(C)C[C@@H]2OCCCC[C@@H](C)Oc3ccc(NS(=O)(=O)c4ccc(F)cc4)cc3C(=O)N([C@H](C)CO)C[C@@H]2C)cc1 | – | · | · | · | ·
CO[C@H]1CN(C)C(=O)c2cc(NC(=O)Nc3ccc(Cl)cc3)ccc2OC[C@H](C)N(C)C[C@@H]1C | – | · | – | · | ·
Clc1ccc(-c2nnc(-c3ccc4ccccc4c3)o2)cc1 | ? | – | – | – | –
CC(C)c1ccc(/C=N/NC(=O)C2CCCC2)cc1 | · | 140.1 | · | – | –
COc1ccc(-c2ccc(SCC(=O)NC3CCCC3)nn2)cc1 | – | · | – | · | –
COC(=O)CSc1nc2cc3c(cc2cc1C#N)OCO3 | · | – | · | – | ·
C[C@H](CO)N1C[C@H](C)[C@H](CN(C)S(C)(=O)=O)Oc2c(NC(=O)Nc3ccc(C(F)(F)F)cc3)cccc2C1=O | – | · | – | · | ·
Nc1c(C(=O)N/N=C/c2ccccc2)cnn1-c1ccccc1 | 48.5 | – | – | – | –
Cn1c(/C(C#N)=C(\O)c2ccc([N+](=O)[O-])s2)nc2ccccc21 | – | – | – | – | –
COc1cccc(C(=O)O/N=C(\N)c2ccc([N+](=O)[O-])cc2)c1OC | – | 84.4 | – | – | ·
O=C(COc1cccnc1[N+](=O)[O-])Nc1cccc(Br)c1 | 63 | – | – | – | –
c1ccc(-n2ncc3c(NCCN4CCOCC4)ncnc32)cc1 | 47 | – | – | – | 47
c1ccc(CCNc2ncnc3c2cnn3-c2ccccc2)cc1 | 72 | – | – | – | ·
CCCN(C)C[C@H]1OCCCC[C@H](C)Oc2ccc(NS(C)(=O)=O)cc2C(=O)N([C@H](C)CO)C[C@H]1C | – | · | – | · | ·
SMILES | esBAF inh | MITF act | C2C12 statin | Rtt109 Vps75 | Wnt act
CCS(=O)(=O)N1Cc2ccccc2CC1C(=O)Nc1nccs1 (configuration not stated) | 43.7 | – | – | – | –
O=C(NCC[C@@H]1CC[C@@H](NC(=O)c2cccnc2)[C@H](CO)O1)Nc1ccc(C(F)(F)F)cc1 | 54 | · | – | · | ·
CC(C)(C)C(=O)/C=C(\N)c1ccncc1 | – | – | · | – | –
C[C@H](CO)N1C[C@H](C)[C@H](CN(C)Cc2ccc(C(F)(F)F)cc2)OCCCC[C@H](C)Oc2ccc(NC(=O)C3CCCCC3)cc2C1=O | – | · | · | · | ·
Cc1ccccc1CN(C)C[C@H]1OCc2cn(nn2)CCCC(=O)N([C@H](C)CO)C[C@H]1C | – | · | – | · | ·
CN(c1cccc(NC(=O)COc2ccc(Cl)cc2Cl)c1)S(C)(=O)=O | – | · | – | – | 37
O=C(NCc1ccc(F)cc1)[C@@H]1[C@@H](CO)[C@@H]2Cn3c(ccc(C4=CCCCC4)c3=O)[C@H]1N2 | – | · | – | · | ·
COc1ccc(S(=O)(=O)N2Cc3ccccc3CC2C(=O)Nc2nccs2)cc1OC (configuration not stated) | 44.5 | – | · | – | –
CCOc1ccc(NC(=O)CCc2c(C)nn(-c3ccc(N4CCCCC4)nn3)c2C)cc1 | 52.4 | – | – | – | –
CCNc1nc(N)nc(Oc2ccc(C(=O)OC)cc2)n1 | ? | 87 | · | – | –
C=CCNc1nc(N)c(C(=O)c2ccc3c(c2)OCO3)s1 | 52.3 | – | – | – | ·
CC(C)CC1C(=O)N(Cc2cn(CCC3OCCCO3)nn2)CCS(=O)(=O)N1Cc1ccc(-c2ccc(Cl)nc2)cc1 (configuration not stated) | 58 | · | – | · | –
Cc1ccc(OC(=O)COc2ccccc2)c(-n2nc3ccccc3n2)c1 | · | – | · | – | 55
CN(C)S(=O)(=O)Oc1cccc(C(=O)Nc2ccc(Cl)cc2)c1 | – | – | – | – | –
C[C@@H]1CN([C@@H](C)CO)S(=O)(=O)c2ccc(C#C[C@@H](C)O)cc2O[C@@H]1CN(C)CC1CCOCC1 | – | · | – | · | ·
CN1C(=O)c2cc(NC(=O)C3CC3)ccc2OC[C@H]2O[C@H](CC(=O)NCC3CCCCC3)CC[C@@H]21 | – | · | – | · | ·
CCOC(=O)c1sc(Nc2ccccc2Cl)nc1C | 65 | – | – | – | 39
O=C(COc1ccc(Br)cc1CO)Nc1ccccc1F | – | 102 | – | – | –
C[C@@H]1CN([C@H](C)CO)C(=O)c2cc(NS(=O)(=O)c3ccccc3)ccc2O[C@@H](C)CCCCO[C@@H]1CN(C)C(=O)c1ccccc1 | – | · | · | · | ·
O=C(NN1C(=O)C2C3c4ccccc4C(c4ccccc43)C2C1=O)C1CC1 (configuration not stated) | · | – | · | – | 51
Oc1ccc(Br)cc1/C=N/n1cnc2ccccc21 | 53 | – | – | – | ·
Cc1ccsc1/C=N/N1CCOCC1 | · | – | · | · | –
O=C(Nc1cccnc1)c1ccc(Oc2ccccc2)cc1 | 53.6 | – | – | – | 40.8
O=C(c1ccccc1)c1cccc(C(=O)c2ccccc2)c1 | – | – | – | – | ·
O=S(=O)(N[C@H]1CC[C@@H](CCn2cc(-c3cccc(F)c3)nn2)O[C@@H]1CO)c1ccc(F)cc1 | – | · | – | · | ·
CCC(=O)N1C[C@@H](C)[C@H](OC)CN(C)C(=O)c2ccc(NC(=O)Nc3ccc(Cl)cc3)cc2OC[C@@H]1C | – | · | – | · | ·
Cc1nnc(NC(=O)c2ccc(Br)cc2)s1 | – | 93.9 | – | – | –
O=C(c1cc(COc2ccc(F)cc2F)on1)N1C[C@H]2CC[C@H]1C2 | 46.1 | – | – | – | –
